Among the test systems are NCI-H23 lung; NCI-H226 lung; NCI-H322M lung; HOP-62 NSCLC; NCI-H460 lung; HOP-92 NSCLC; NCI-H522 lung; A549/ATCC NSCLC; 786-0 renal; COLO 205 colon; DU-145 prostate; K-562 leukemia; MALME-3M melanoma; MDA-MB-231 breast; RXF 393 renal; SF-268 CNS; SF-295 CNS; SF-539 CNS; UACC-257 melanoma; M14 melanoma.
Assay in all cases: NCI-60 one-dose screen, 48 h (100 = growth as untreated, 0 = no growth, -100 = all killed)
Common to all, as to settings: 10 µM unless noted

The panel holds about 83,000 compounds, 20% with a hit somewhere; the sample as a whole holds those more often.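 Treatment: one concentration, 48 hours, 96-well format. Scoring: percent growth, with anything below 10 considered active.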 Unmarked numbers belong to inactive results. Calls of active or inactive are those of the source.

Regarding `COc1cccc(-c2nc(-c3ccc(NS(=O)(=O)c4ccccc4)cc3)[nH]c2-c2ccnc(Br)c2)c1`, the growth in the experiment on NCI-H23 lung is 25.8%; in the experiment with NCI-H226 lung, 37.3%; in the experiment on NCI-H322M lung it was 32.4%; in the experiment with HOP-62 NSCLC it was 26.5%; with NCI-H460 lung, 16.7%; in the experiment on HOP-92 NSCLC, 24.5%. The growth in the experiment with NCI-H522 lung is 20.7%; in the experiment with A549/ATCC NSCLC, 29%; with 786-0 renal, 20%; in the experiment on COLO 205 colon it was 35.5%; in the experiment on DU-145 prostate it was 44.3%; in the experiment on K-562 leukemia, 5.37% (active). The growth in the experiment with MALME-3M melanoma was 40.2%; in the experiment with MDA-MB-231 breast it was 30.1%; with RXF 393 renal it was -24.5% (active); in the experiment with SF-268 CNS it was 31.4%; in the experiment on SF-295 CNS, 3.83% (active); in the experiment with SF-539 CNS it was 36.6%. In addition, the growth in the experiment on UACC-257 melanoma was 48.7%; in the experiment with M14 melanoma, 27.1%.
`Cc1nc2ccccc2c(/C=C/c2ccc(Cl)cc2)c1C(=O)/C=C/c1ccc(C(F)(F)F)cc1`: the growth with NCI-H23 lung was -33.4% (active); with NCI-H226 lung, -54.7% (active); with NCI-H322M lung it was -43.3% (active); in the experiment with HOP-62 NSCLC, -62.8% (active); with NCI-H460 lung, -75.3% (active); with HOP-92 NSCLC, -82.1% (active). For the same molecule, the growth in the experiment on NCI-H522 lung was -14.3% (active); in the experiment with A549/ATCC NSCLC, 10.5%; with 786-0 renal, -85% (active); in the experiment with COLO 205 colon, -44.2% (active); with DU-145 prostate, -83.7% (active); in the experiment with K-562 leukemia, -7.8% (active). Besides, the growth was -74.1% (active) in the experiment on MALME-3M melanoma; -50.5% (active) with MDA-MB-231 breast; -85.9% (active) with RXF 393 renal; -53.5% (active) in the experiment with SF-268 CNS; -88.2% (active) with SF-295 CNS; -90.5% (active) with SF-539 CNS. Moreover, the growth in the experiment with UACC-257 melanoma is -37% (active); in the experiment with M14 melanoma it was -38.6% (active).
As for `Cc1ccc(-c2nc3c(c(-c4ccccc4)nn3-c3ccccc3)c(-c3ccc(O)cc3)c2C#N)cc1`, the growth was 67.5% with NCI-H23 lung; 80% in the experiment with NCI-H226 lung; 88.5% in the experiment with NCI-H322M lung; 40% in the experiment on HOP-62 NSCLC; 27.4% with NCI-H460 lung; 74.5% in the experiment with HOP-92 NSCLC. The growth is 69.4% in the experiment with NCI-H522 lung; 52.3% in the experiment with A549/ATCC NSCLC; 18.6% with 786-0 renal; 70.4% in the experiment with COLO 205 colon; 60.5% in the experiment on DU-145 prostate; 22.3% in the experiment on K-562 leukemia. Moreover, the growth is 75.1% with MALME-3M melanoma; 45.9% in the experiment on MDA-MB-231 breast; -10.4% (active) in the experiment on RXF 393 renal; 60.2% in the experiment on SF-268 CNS; -20.9% (active) with SF-295 CNS; 15.2% with SF-539 CNS. For the same molecule, the growth was 93.9% in the experiment with UACC-257 melanoma and 60.3% in the experiment with M14 melanoma.
In the case of `Fc1cc2c(cc1Cl)N(c1ncnc3ccc(-c4cnc5cnccn45)cc13)CC2`, the growth is 83% in the experiment with NCI-H23 lung; 92.8% in the experiment with NCI-H226 lung; 80.7% with NCI-H322M lung; 78.1% in the experiment on HOP-62 NSCLC; 98.9% with NCI-H460 lung; 87.4% with HOP-92 NSCLC. The growth is 82.6% with NCI-H522 lung; 86.8% with A549/ATCC NSCLC; 81.1% with 786-0 renal; 121% in the experiment with COLO 205 colon; 74.7% in the experiment on DU-145 prostate; 75.2% in the experiment on K-562 leukemia. Also, the growth with MALME-3M melanoma was 91.3%; with MDA-MB-231 breast it was 77.5%; in the experiment with RXF 393 renal, 62%; in the experiment with SF-268 CNS it was 81%; in the experiment with SF-295 CNS, 107%; in the experiment with SF-539 CNS, 84.6%. Also, the results for the growth in the experiment with UACC-257 melanoma and with M14 melanoma were 109% and 80.2%, respectively.
Regarding `CNC(C)[C@H]1CCC2C3CCC4C[C@@H](N(C)C(=O)c5ccccc5)CC[C@]4(C)C3CC[C@@]21C` (stereo not given in full), the growth with NCI-H23 lung is 40.9%; in the experiment with NCI-H226 lung, 80.3%; with NCI-H322M lung, 12.6%; in the experiment with HOP-62 NSCLC, 38.4%; with NCI-H460 lung it was -7.41% (active); in the experiment on HOP-92 NSCLC it was 19.2%. In addition, the growth was 69.5% in the experiment on NCI-H522 lung; 39.9% in the experiment on A549/ATCC NSCLC; 40.1% with 786-0 renal; -79.3% (active) in the experiment with COLO 205 colon; 61.4% in the experiment with DU-145 prostate; -2.77% (active) in the experiment on K-562 leukemia. Also, the growth was -42.1% (active) with MALME-3M melanoma; -1.29% (active) in the experiment with MDA-MB-231 breast; -67% (active) in the experiment with RXF 393 renal; -9.75% (active) in the experiment with SF-268 CNS; 24.3% with SF-295 CNS; -61.2% (active) in the experiment with SF-539 CNS. In addition, the figures for the growth in the experiment on UACC-257 melanoma and with M14 melanoma were -12.6% (active) and -36.6% (active), respectively.
Turning to `Cc1ccc2sc3c(NCCN)nc4ccccc4c3c(=O)c2c1`, the growth is 81.1% in the experiment with NCI-H23 lung; 93.2% in the experiment with NCI-H226 lung; 81.5% with NCI-H322M lung; 80.6% with HOP-62 NSCLC; -17.1% (active) in the experiment on NCI-H460 lung; 50.7% with HOP-92 NSCLC. The growth with NCI-H522 lung is 85%; in the experiment on A549/ATCC NSCLC, 73.3%; with 786-0 renal it was 87.7%; in the experiment on COLO 205 colon, -21.7% (active); with DU-145 prostate it was 64.1%; in the experiment on K-562 leukemia, 0.362% (active). Besides, the growth is 102% in the experiment on MALME-3M melanoma; 41.7% in the experiment on MDA-MB-231 breast; 89.8% in the experiment on RXF 393 renal; 74.5% in the experiment on SF-268 CNS; 105% in the experiment with SF-295 CNS; 70.8% with SF-539 CNS. The values for the growth in the experiment on UACC-257 melanoma and in the experiment on M14 melanoma were 108% and 86.7%, respectively.
For `CCOc1cccc(NC2=C(Br)C(=O)C(C)=C(C)C2=O)c1`, the growth with NCI-H23 lung was 67.5%; in the experiment with NCI-H226 lung, 72%; with NCI-H322M lung, 96.2%; with HOP-62 NSCLC, 83.6%; in the experiment with NCI-H460 lung, 100%; in the experiment with HOP-92 NSCLC, -8.14% (active). Moreover, the growth in the experiment on NCI-H522 lung is 80.5%; with A549/ATCC NSCLC, 103%; with 786-0 renal it was 104%; in the experiment on COLO 205 colon, 123%; in the experiment on DU-145 prostate it was 104%; with K-562 leukemia, 0.431% (active). For the same molecule, the growth is 91.4% with MALME-3M melanoma; 34.3% in the experiment on MDA-MB-231 breast; 113% in the experiment with RXF 393 renal; 94.1% with SF-268 CNS; 101% in the experiment with SF-295 CNS; 94.9% in the experiment with SF-539 CNS. Also, the growth with UACC-257 melanoma is 68%; in the experiment on M14 melanoma it was 87.1%.
In the case of `O=[N+]([O-])c1ccc(Cl)c(-c2cc(CCCCO)on2)c1`, the growth in the experiment with NCI-H23 lung was 101%; in the experiment on NCI-H226 lung it was 93.5%; in the experiment on NCI-H322M lung it was 96.3%; in the experiment with HOP-62 NSCLC it was 106%; in the experiment on NCI-H460 lung, 109%; with HOP-92 NSCLC, 94.2%. The growth in the experiment on NCI-H522 lung was 93.8%; with A549/ATCC NSCLC it was 92.9%; with 786-0 renal, 98.6%; with COLO 205 colon it was 131%; in the experiment on DU-145 prostate it was 111%; with K-562 leukemia it was 102%. The growth in the experiment with MALME-3M melanoma is 102%; with MDA-MB-231 breast, 103%; in the experiment with RXF 393 renal it was 99.2%; with SF-268 CNS, 99.3%; with SF-295 CNS, 111%; in the experiment with SF-539 CNS, 96.7%. The growth is 117% with UACC-257 melanoma and 110% in the experiment with M14 melanoma.

The record behind these values is PubChem BioAssay (NCI).
